# Mtb hypoxia rep: reduces hypoxia-regulated biosensor signal in M. tuberculosis. M. tuberculosis hypoxia-regulated fluorescent reporter, fluorescence. fluorescence inhibition, % (concentration not given with the values). 300,000 compounds, 0.1% hits. AID 1159583; in the data active = fluorescence inhibition mostly above about 23%, no sharp cut-off; inactive = mostly below about 17%
# RecA splice inh: inhibitors of M. tuberculosis RecA intein splicing | P9WHJ3 | 290,000 compounds, 0.75% hits | cell-free RecA intein splicing, fluorescence | inhibition, % (test concentration not listed); in the data active = inhibition above about 30%
# Target sequence (P9WHJ3 whole entry, looked up, canonical isoform): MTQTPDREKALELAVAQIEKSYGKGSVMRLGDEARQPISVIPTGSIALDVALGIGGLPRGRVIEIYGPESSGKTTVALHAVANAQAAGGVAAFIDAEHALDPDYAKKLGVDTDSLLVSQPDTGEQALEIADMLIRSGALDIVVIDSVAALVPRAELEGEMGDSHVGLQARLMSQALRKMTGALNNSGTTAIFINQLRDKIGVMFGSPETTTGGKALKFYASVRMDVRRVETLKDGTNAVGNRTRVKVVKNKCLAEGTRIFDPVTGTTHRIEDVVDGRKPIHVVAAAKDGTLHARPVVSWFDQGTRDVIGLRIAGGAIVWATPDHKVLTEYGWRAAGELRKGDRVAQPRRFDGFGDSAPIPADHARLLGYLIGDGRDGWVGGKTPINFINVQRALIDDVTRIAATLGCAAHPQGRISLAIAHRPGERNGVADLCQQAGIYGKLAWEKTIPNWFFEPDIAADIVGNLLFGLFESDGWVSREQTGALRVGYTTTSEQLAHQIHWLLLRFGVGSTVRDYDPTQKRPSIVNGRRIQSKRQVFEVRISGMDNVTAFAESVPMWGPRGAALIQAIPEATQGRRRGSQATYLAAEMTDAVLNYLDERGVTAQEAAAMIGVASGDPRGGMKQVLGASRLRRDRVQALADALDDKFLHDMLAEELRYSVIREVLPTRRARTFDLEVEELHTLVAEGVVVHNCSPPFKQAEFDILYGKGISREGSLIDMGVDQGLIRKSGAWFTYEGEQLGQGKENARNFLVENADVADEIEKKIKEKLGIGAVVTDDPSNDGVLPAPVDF
# RN4220 kill: S. aureus RN4220 growth inhibition; OD600, 16 h; inhibition, % (test concentration not listed); 330,000 compounds, 0.33% hits; AID 1259311; in the data active = inhibition above about 85%
# CCHF vOTU inh-1: CCHFV vOTU protease inhibition | 370,000 compounds, 0.55% hits | Pep-AMC fluorescence | inhibition, % at 11.5 µM | AID 651958
# ugtP null kill: growth inhibition of S. aureus ugtP deletion strain; S. aureus RN4220 ugtP deletion, OD600 growth, 16 h; growth inhibition, % (concentration not given with the values); 330,000 compounds, 0.54% hits; AID 1259309; in the data active = growth inhibition above about 68%
# BJeLR viability: kills HRASV12-expressing BJeLR cells; BJeLR (HRASV12) viability, CellTiter-Glo ATP luminescence, 48 h; inhibition, % (concentration not given with the values); 300,000 compounds, 0.17% hits; AID 1554; in the data active = inhibition above about 50%
# CCHF vOTU inh-2: CCHFV vOTU protease inhibition, confirmation; shares compounds with CCHF vOTU inh-1; Recombinant CCHFV vOTU, Pep-AMC fluorescence; inhibition, % at 11.5 µM; 1,900 compounds, 17% hits; AID 686976
# Hits are given with their value; - = inactive; . = no result given. An excerpt weighted towards active compounds, which were near 1.6% of everything screened. Cut-off read from the data, not from the text of the source, unless noted: active = inhibition above about 30%; inactive = the rest.
SMILES,Mtb hypoxia rep,RecA splice inh,RN4220 kill,CCHF vOTU inh-1,ugtP null kill,BJeLR viability,CCHF vOTU inh-2
COc1ccc(C2CC(c3cccs3)=NN2C(=O)c2ccccc2)cc1OC (configuration not stated),-,-,-,-,-,-,.
CC(OC(=O)c1cccc(-n2cnnn2)c1)C(=O)Nc1ccc(F)cc1Cl (configuration not stated),-,-,-,33.0,-,-,-
C[C@@H]1CCCCO[C@@H](CN(C)C(=O)Nc2ccccc2)[C@@H](C)CN([C@H](C)CO)C(=O)c2cc(N(C)C)ccc2O1,.,.,.,31,.,.,-
NS(=O)(=O)c1ccc(NC(=O)COC(=O)c2ccc([N+](=O)[O-])s2)cc1,-,-,-,73.8,-,-,62.7
C(=NN=C(NN=Cc1cccs1)NN=Cc1cccs1)c1cccs1,-,.,-,33.4,-,.,-
COc1ccc(C2CC(=O)C=C(c3ccc4c(c3)OCO4)C2)cc1OC (configuration not stated),-,.,-,.,-,.,.
CCOP(=O)(OCC)C(Nc1cccc(C(F)(F)F)c1)c1ccc(C)cc1 (configuration not stated),-,-,-,30.3,-,-,-
COc1ccc(S(=O)(=O)Nc2ccc3c(c2)C(=O)N(C(C)CO)CC(C)C(CN(C)C(=O)NC2CCCCC2)O3)cc1 (configuration not stated),-,.,-,.,-,.,.
O=C(Nc1cccc(Cl)c1N1CCCC1)c1ccc(Br)o1,-,-,-,-,-,-,.
CCC(=O)N(C1=C(NC(C)C)C(=O)c2ccccc2C1=O)C(C)C,-,-,-,47,-,-,31
C(=NN=Cc1cccs1)c1cccs1,-,.,-,.,-,.,.
C=CCC[C@@H](Cc1ccc(F)cc1)C(=O)OC[C@@H](Cc1c[nH]c2ccccc12)NC(=O)[C@H](CC=C)CC(=O)N(CCO)Cc1ccccc1,.,.,.,-,.,.,.
Cc1cc(C)c(C#N)c(N2CCN(C(=O)C3COc4ccccc4O3)CC2)n1 (configuration not stated),-,.,-,48,-,.,-
O=C(Nc1ccccc1)C1=CC(c2ccc3c(c2)OCO3)CC(OCCCCO)O1 (configuration not stated),-,.,-,.,-,.,.
CCOC1OC(C(=O)N2CCN(Cc3ccc4c(c3)OCO4)CC2)=CC(c2ccc3c(c2)OCO3)C1CCCO (configuration not stated),-,.,-,.,-,.,.
Cc1ccc2nsnc2c1NC(=S)NC(=O)c1ccco1,-,-,-,58.5,-,-,-
Cc1cccc(Oc2cc(NC(=O)Cn3cnc([N+](=O)[O-])n3)cc([N+](=O)[O-])c2)c1,-,.,-,33,-,.,-
CN(C)c1ccc(-c2[nH][nH]c(=O)c2NC(=O)c2ccc3ccccc3n2)cc1,.,.,.,105.2,.,.,-
CCCCCCn1cc(C(=O)O)c(=O)c2cc(F)c(N3CCN(C)CC3)cc21,-,-,-,.,-,-,.
Cc1ccc([N+](=O)[O-])cc1N(CC(=O)Nc1ccc(S(=O)(=O)Nc2cccc(C(F)(F)F)c2)cc1)S(C)(=O)=O,-,-,87.8,29.8,-,-,-
CC=CC(=O)N1CC2(CC(c3cccc(NC(=O)COc4ccc(Cl)cc4)c3)=NO2)CC1C(N)=O (configuration not stated),-,.,-,.,-,.,.
O=C(NCCCn1ccnc1)c1noc2c1CCCC2,-,-,-,-,-,-,.
Cc1c(C(=O)N/N=C/c2ccc(-c3ccccc3[N+](=O)[O-])o2)sc(N)c1C#N,.,-,.,42,.,-,-
C=CC[C@@H](CC(=O)N(CCO)Cc1ccccc1)C(=O)N[C@@H](COC(=O)[C@@H](CC=C)CC(=O)OC(C)(C)C)Cc1c[nH]c2ccccc12,.,.,.,39.9,.,.,-
Cc1ccc2nc(NC(=S)NC(=O)c3ccco3)sc2c1,-,-,-,-,-,-,.
SMILES,Mtb hypoxia rep,RecA splice inh,RN4220 kill,CCHF vOTU inh-1,ugtP null kill,BJeLR viability,CCHF vOTU inh-2
Nc1ccc2cc3ccc(N)cc3nc2c1,.,.,.,52.9,.,.,29.7
C=CCC[C@H](Cc1ccc(F)cc1)C(=O)OC[C@@H](Cc1c[nH]c2ccccc12)NC(=O)[C@H](CC=C)CC(=O)N(CCO)Cc1ccccc1,.,.,.,35.0,.,.,-
CN(C)c1ccc(-c2[nH][nH]c(=O)c2NC(=O)c2ccccn2)cc1,.,.,.,112.8,.,.,-
COC(=O)Cc1[nH]nc2c1C(C1C=CCCC1)C(C#N)=C(N)O2 (configuration not stated),-,-,-,-,-,-,.
Cn1nnnc1Sc1ncnc2scc(-c3ccc(Br)cc3)c12,-,.,-,-,-,.,.
CN1CCC(Oc2ccccc2Sc2ccc(C(F)(F)F)cc2)CC1,-,-,-,-,-,-,.

# Screening data (PubChem)
